Experimental findings from PubChem BioAssay (NCATS) are described below.

Molecules are shown by their SMILES. Values without a mark were called inactive. Inconclusive results are not listed. Calls of active or inactive are those of the source. Calls follow the shape of the dose curve; as a rule, active = well fitted curve in the direction sought with a large enough effect; inconclusive = small, poorly fitted or top-dose-only effect, or another doubt; inactive = no such curve, though single readings can be large; an effect the other way counts as inactive or inconclusive.

The test system of assay [1] is Zika virus NS2B-NS3 protease (linked construct). As to the kind of experiment: Primary screen NINDS Rhodamine qHTS for Zika virus inhibitors (AID 1347160). Also: nearly all actives have a fitted effect of over 55% in size. A digest of the protocol: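 Purified NS2B-NS3 protease with the NS2B hydrophilic domain joined by a flexible linker (25 nM) in 10 mM Tris-HCl pH 8.0, 0.01% Tween 20, preincubated 15 min at RT with compound; Rhodamine110 peptide substrate 1.5 µM; fluorescence change over 15 min; 4-parameter Hill fit.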

Assay [2] in a line: Primary qHTS for inhibitors of nuclear receptor binding SET domain protein 2 (NSD2) in an isogenic RCH-ACV NSD2 p.E1099K mutant (9B) (AID 1645876). Also: nearly all actives have a fitted effect of over 70% in size. Also: potency is read from the fitted curve at half-maximal effect.
Assay [3] has as its target Glutathione peroxidase 1 (Homo sapiens) (UniProt P07203). As to the kind of experiment: Primary qHTS Assay for Inhibitors of Recombinant Selenoprotein Glutathione Peroxidase 1 (GPX1) (AID 1845191). Also: nearly all actives have a fitted effect of over 65% in size. The method, boiled down: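 Recombinant GPX1 (10 nM final) was preincubated with compound for 30 min at room temperature, then reacted with 1 mM GSH, 0.5 mM CHP, 0.5 mM NADPH and 100 nM glutathione reductase; NADPH fluorescence (340/450 nm) was read at 0 and 15 min.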
For orientation: qHTS replaces the single test concentration by a dilution series.

In assay [4] the target is Phospholipid hydroperoxide glutathione peroxidase GPX4 (Homo sapiens) (UniProt P36969). As to the kind of experiment: Primary qHTS Assay for Inhibitors of Recombinant Selenoprotein Glutathione Peroxidase 4 (GPX4) (AID 1845192). Also: % is scaled to controls: 0 for no effect and ±100 for the full control effect; nearly all actives have a fitted effect of over 65% in size. A digest of the protocol:
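GR-coupled readout: 100 nM GR, 1 mM GSH, 0.5 mM NADPH; NADPH fluorescence (ex 340/em 450 nm) read at t=0 and after 15 min RT. GPX4 200 nM, preincubated 30 min with compound; substrate 0.5 mM CHP.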

In assay [5] the target is Luciferin 4-monooxygenase (Photinus pyralis) (UniProt P08659). Briefly: Primary firefly luciferase (FLuc) qHTS assay for identification of artifact compounds. (AID 1845220). Also: nearly all actives have a fitted effect of over 60% in size. To be noted: outcome: dose series up to 54.1 µM unless noted. A digest of the protocol:
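In this counter-screen for luciferase artifacts, test compounds met substrate (10 uM each luciferin and ATP) before 10 nM enzyme started the reaction. Light output was measured 5 min later.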

A short description of assay [6]: Primary fluorescence-based thiol-reactive (MSTI) qHTS assay for identification of artifact compounds. (AID 1845221).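 Also: thiol-reactive compounds lower the probe fluorescence signal; nearly all actives have a fitted effect of over 65% in size.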 The method, boiled down: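 One-hour, room-temperature, dark incubation of compound with 4 uM MSTI in PBS (pH 7.4, 2% DMSO) precedes a fluorescence read at 525 nm excitation, 598 nm emission; Hill-equation fitting yields concentration-response values.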

The test system of assay [7] is Nanoluciferase (engineered Oplophorus gracilirostris luciferase). As to the kind of experiment: Primary Nanoluciferase (NLuc) qHTS assay for identification of artifact compounds. (AID 1845222).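 Also: NLuc secreted into diluted conditioned medium of S16 cells; 0% = DMSO and -100% = no enzyme.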 A digest of the protocol: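 Using secreted nanoluciferase in S16 culture medium (0.22 um filtered, 1:55 dilution), compounds were preincubated 15 min at RT. Signal was generated with Nano-Glo reagent (1:100) over 5 min.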

Another assay concerns CRL-7250. Briefly: Cytotoxic Profiling of Annotated Libraries Using Quantitative High-Throughput Screening (AID 1296008). Also: nearly all actives have a fitted effect of over 60% in size. Also: potency is read from the fitted curve at half-maximal effect. As to max response: % is scaled to controls: 0 for no effect and ±100 for the full control effect. To be noted: Five cell lines viability, CellTiter-Glo ATP luminescence, 48-72 h; max response: stronger effect = lower value. The method, boiled down:
(§1)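 Compounds were pin-transferred onto cells and incubated 48 or 72 hr at 37 degree Celsius, 95% humidity. CellTiter-Glo was added, plates sat 10 min at room temperature, then ATP-coupled luminescence was imaged as the viability read-out.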

The next assay has as its system HEK293. The description is as above. Conditions: Five cell lines viability, CellTiter-Glo ATP luminescence, 48-72 h; max response: stronger effect = lower value. The method, boiled down:
as §1

A further assay relates to HaCat. The assay is described as above. To be noted: Five cell lines viability, CellTiter-Glo ATP luminescence, 48-72 h; max response: stronger effect = lower value. The method, boiled down:
as §1
(ATP-based viability assays read luminescence as a measure of living cells.)

The test system of a further assay is C33A. Briefly: Primary qHTS to identify gynecologic anti-cancer compounds using libraries of approved drugs and bioactive compounds (AID 1345084). Also: nearly all actives have a fitted effect of over 55% in size. Also: potency is read from the fitted curve at half-maximal effect. To be noted: Gynecologic cancer cell panel viability, ATPlite luminescence, 48 h; series mostly up to 57.5 µM. A digest of the protocol:
(§2)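 In this quantitative HTS, cell killing is estimated from loss of ATP-dependent luciferase light. Cells see five compound concentrations over a 48 h exposure.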

A further assay relates to Hek293T. The assay is described as above. To be noted: Gynecologic cancer cell panel viability, ATPlite luminescence, 48 h, control line for the selectivity index; series mostly up to 57.5 µM. The method, boiled down:
as §2

Another assay concerns OV90. Described as above. To be noted: Gynecologic cancer cell panel viability, ATPlite luminescence, 48 h; series mostly up to 57.5 µM. The method, boiled down:
as §2

In another assay the test system is PA-1. The assay is described as above. Conditions: Gynecologic cancer cell panel viability, ATPlite luminescence, 48 h; series mostly up to 57.5 µM. The method, boiled down: as §2
For the next assay, the system named is Tov-21-G. Described as above. Conditions: Gynecologic cancer cell panel viability, ATPlite luminescence, 48 h; series mostly up to 57.5 µM. The method, boiled down: as §2
Another assay relates to Tov112D. The assay is described as above. Conditions: Gynecologic cancer cell panel viability, ATPlite luminescence, 48 h; series mostly up to 57.5 µM. A digest of the protocol:
as §2

Assay [8] has as its target Calcium and integrin-binding protein 1 (Homo sapiens) (UniProt Q99828). Briefly: Primary qHTS for Identification of Calcium Integrin Binding Protein 1 (CIB1) Competitor (AID 1508620).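 Also: GST tagged CIB1 binding a fluorescein labelled alphaIIb integrin peptide tracer; top concentration of the series differs between compounds; % is scaled to controls: 0 for no effect and ±100 for the full control effect.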 A digest of the protocol:
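Fluorescence polarization competition: CIB1-GST (1 uM final) preincubated with compound 15 min at room temperature, then FITC-labeled alphaIIb peptide (100 nM final) added for another 15 min. Polarization read at Ex 480/Em 540.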

The subject of a further assay is NIH3T3. As to the kind of experiment: Cytotoxic Profiling of Annotated Libraries Using Quantitative High-Throughput Screening (AID 1296008). Also: nearly all actives have a fitted effect of over 60% in size. Also: potency is read from the fitted curve at half-maximal effect. As to max response: % is scaled to controls: 0 for no effect and ±100 for the full control effect. Conditions: Five cell lines viability, CellTiter-Glo ATP luminescence, 48-72 h; max response: stronger effect = lower value. A digest of the protocol:
as §1

The next assay relates to CASKI. Briefly: Primary qHTS to identify gynecologic anti-cancer compounds using libraries of approved drugs and bioactive compounds (AID 1345084). Also: nearly all actives have a fitted effect of over 55% in size. Also: potency is read from the fitted curve at half-maximal effect. To be noted: Gynecologic cancer cell panel viability, ATPlite luminescence, 48 h; series mostly up to 57.5 µM. The method, boiled down:
as §2

Another assay has as its system Es-2. The description is as above. To be noted: Gynecologic cancer cell panel viability, ATPlite luminescence, 48 h; series mostly up to 57.5 µM. A digest of the protocol:
as §2

Phospholipid hydroperoxide glutathione peroxidase GPX4 (Homo sapiens), sequence (P36969 whole entry, looked up): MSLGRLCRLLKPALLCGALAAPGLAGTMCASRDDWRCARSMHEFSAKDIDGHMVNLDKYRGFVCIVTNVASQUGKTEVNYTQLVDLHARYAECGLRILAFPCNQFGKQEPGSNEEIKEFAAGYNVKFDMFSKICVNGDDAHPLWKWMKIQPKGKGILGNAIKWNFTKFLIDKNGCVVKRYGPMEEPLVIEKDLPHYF
Glutathione peroxidase 1 (Homo sapiens), sequence (P07203 whole entry, looked up): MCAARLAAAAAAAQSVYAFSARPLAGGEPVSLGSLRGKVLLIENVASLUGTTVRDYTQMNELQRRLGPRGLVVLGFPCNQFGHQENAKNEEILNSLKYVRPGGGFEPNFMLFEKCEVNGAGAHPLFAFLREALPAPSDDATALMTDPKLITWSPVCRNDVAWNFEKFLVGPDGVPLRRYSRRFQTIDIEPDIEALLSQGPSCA
Calcium and integrin-binding protein 1 (Homo sapiens), sequence (Q99828 whole entry, looked up): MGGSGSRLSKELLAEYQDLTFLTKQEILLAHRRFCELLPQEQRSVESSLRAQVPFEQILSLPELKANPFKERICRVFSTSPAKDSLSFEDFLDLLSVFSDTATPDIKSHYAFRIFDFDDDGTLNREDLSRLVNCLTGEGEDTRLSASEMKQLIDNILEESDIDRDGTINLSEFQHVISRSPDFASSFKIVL

For `CC[C@@]1(O)C(=O)OCc2c1cc1n(c2=O)Cc2cc3c(OC)cccc3nc2-1`, the Potency entry in [1], in assay [3], in assay [4], in [6] and in assay [7] was “inactive” each time. Also, the Potency in [2] is 0.0071 µM (active); in the assay on CRL-7250, 5.08 µM (active); with HEK293, 0.0508 µM (active); with HaCat, 0.114 µM (active); with C33A, 0.631 µM (active); in the assay on Hek293T, 1.58 µM (active). Besides, the Potency with OV90 is 1.12 µM (active); in the assay with PA-1, 0.0891 µM (active); in the assay on Tov-21-G it was 5.62 µM (active); in the assay on Tov112D, 0.224 µM (active). Further, the call in [5] was inactive.

On to `CN1CCN(c2nc3ccccc3nc2Cl)CC1`, for which the Potency entry in [1], in assay [8], in assay [2], in assay [3], in assay [4] and in assay [6] was “inactive” throughout. Further, the Potency entry (in assay [7]; with C33A; in the assay on CASKI; with Es-2; with Hek293T; in the assay on OV90) was “inactive” each time. In addition, the Potency entry in the assay on PA-1, with Tov-21-G and in the assay with Tov112D was “inactive” throughout. In addition, the result (in assay [5]; with HEK293; with NIH3T3) was inactive. For the same molecule, the max response with CRL-7250 is -8.1%.

`C=C1C[C@]2(O)[C@@]3(C)CCC(=O)C(C)(C)C3=C(O)C(=O)[C@@]2(C)[C@@H]2C(=O)O[C@@](C)(C(=O)OC)C(=O)[C@@]12C`: the Potency entry (in [8]; in [2]; in assay [3]; in assay [4]; in assay [7]; with C33A) was “inactive” throughout. Further, the Potency entry in the assay with CASKI, in the assay with Es-2, in the assay on Hek293T, in the assay on OV90, with PA-1 and in the assay with Tov-21-G was “inactive” each time. Also, the Potency result with Tov112D was “inactive”. The outcome (in assay [5]; in the assay on HEK293) was inactive. For the same molecule, the values for the max response in the assay with CRL-7250 and with NIH3T3 were 2.22% and 1.84%, respectively.

As for `Cc1ccccc1CN1CCC(N2CCC(n3c(=O)[nH]c4ccccc43)CC2)CC1`, the Potency result in assay [1], in assay [8], in [2], in assay [3], in [4] and in assay [6] was “inactive” each time. Moreover, the Potency entry (in assay [7]; in the assay with CASKI; with Es-2; in the assay on PA-1; in the assay with Tov-21-G; in the assay with Tov112D) was “inactive” each time. Moreover, the result (in assay [5]; with NIH3T3) was inactive. Further, the Potency was 7.31 µM (active) in the assay on CRL-7250 and 6.51 µM (active) with HEK293. The max response in the assay with HaCat was 0.939%.

As for `C[C@]12CC[C@H](O)C[C@H]1CC[C@@H]1[C@@H]2[C@H](O)C[C@]2(C)[C@@H](c3ccc(=O)oc3)CC[C@]12O`, the Potency result in assay [1], in assay [8], in [3], in [4], in assay [6] and in [7] was “inactive” each time. The Potency in assay [2] is 0.0163 µM (active); with CRL-7250 it was 0.0103 µM (active); in the assay with HEK293, 0.0366 µM (active); in the assay on HaCat it was 0.146 µM (active); with CASKI it was 0.501 µM (active); with Es-2 it was 0.1 µM (active). Also, the figures for the Potency in the assay with OV90, in the assay on PA-1 and in the assay on Tov-21-G were 0.355 µM (active), 0.355 µM (active) and 0.1 µM (active), respectively. Further, the call in [5] was inactive.
